NS1 inh = inhibitors of influenza NS1 protein function. Potency, µM (highest dose often 46.1 µM). AID 2326. 270,000 compounds, 0.4% hits; calls by dose curve; note: actives are rising curves; nearly all actives have a fitted effect of over 50% in size
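Read-out: OD600 growth recovery of NS1-expressing budding yeast. Cells grown overnight at 30C in -URA glucose medium, washed, resuspended and diluted 1:100 in 2% galactose assay medium, pH 6.0. Same strain lacking NS1 served as positive control.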
Pf growth 96h = P. falciparum growth inhibition at 96 hours. 320,000 compounds, 6.9% hits. AID 504834. Potency, µM (titrated, usually from 28.7 µM), hits mostly inhibitors. P. falciparum luciferase reporter growth, 96 h
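Two-generation exposure (96 h) targets delayed-death phenotype. Reporter parasites carrying integrated firefly luciferase, in red cells at 2% hematocrit and 0.05% parasitemia final, kept at 37 C, 5% CO2; luminescence loss indicates inhibition.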
Shiga inhibitor = blocks Shiga toxin action in Vero cells; Vero cells, Shiga toxin protein synthesis inhibition reporter; inhibition, % at 38.7 µM; 290,000 compounds, 9.2% hits; AID 2315; in the data active = inhibition mostly above about 28%, no sharp cut-off; inactive = mostly below about 43%
Sm TGR block = inhibitors of Schistosoma mansoni thioredoxin glutathione reductase | Q962Y6 | purified TGR, DTNB reduction, TNB absorbance 405 nm | Potency, µM (highest dose often 114 µM), hits mostly inhibitors | 360,000 compounds, 3% hits; note: nearly all actives have a fitted effect of over 60% in size
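TGR 20 nM + NADPH 100 uM (dispensed conc.), cpd preinc 15 min RT; start with NADPH (500 uM addition) then DTNB (15 mM addition). Kinetic TNB absorbance, 405 nm filter. Four-parameter Hill fit across titration.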
Cycloheximide cs = counter-screen for Shiga toxin inhibitors: cycloheximide protein synthesis inhibition | max response, % | 300,000 compounds, 12% hits | cell reporter, cycloheximide protein synthesis inhibition counterscreen; in the data active = max response mostly above about 13%, no sharp cut-off; inactive = mostly below about 14%; note: read at 38.3 µM for the half of the compounds with a filed dose
Pf growth 48h = inhibits P. falciparum growth in the first generation, 48 h | P. falciparum luciferase growth in erythrocytes, 48 h | 310,000 compounds, 5.9% hits | Potency, µM (top dose mostly 28.7 µM), actives largely listed as inhibitors
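Erythrocytes infected with P. falciparum carrying an integrated firefly luciferase reporter (2% hematocrit, 0.1% parasitemia final) were exposed to compounds in RPMI 1640 with 0.5% Albumax at 37 C, 5% CO2. Growth inhibition was scored as reduced luminescence.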
Hits are given with their value; [ ] = dose if it differs, or a comment. Most compounds without a hit are left out; they make up all but 21% or so of the library. Unless noted, calls come from the whole dose curve; as a rule, active = well fitted curve in the direction sought with a large enough effect; inconclusive = small, poorly fitted or top-dose-only effect, or another doubt; inactive = no such curve, though single readings can be large; an effect the other way counts as inactive or inconclusive.

How did CCc1nnc(NC(=O)COc2ccccc2[N+](=O)[O-])s1 do in these assays?
NS1 inh: inactive; Pf growth 96h: inactive; Shiga inhibitor: inactive; Sm TGR block: inactive; Cycloheximide cs: 10; Pf growth 48h: inactive

Results for CCN(CC)S(=O)(=O)c1cccc(-c2cn3cccnc3n2)c1 ?
NS1 inh: inactive; Pf growth 96h: 14.7µM; Shiga inhibitor: inactive; Sm TGR block: inactive; Cycloheximide cs: inactive; Pf growth 48h: 4.15µM

Results for Cc1c(Cl)cccc1Nc1nc(NCCO)c2ccccc2n1 ?
NS1 inh: inactive; Pf growth 96h: inconclusive; Shiga inhibitor: 45; Sm TGR block: inactive; Cycloheximide cs: 16; Pf growth 48h: inconclusive

What do the screens show for `CSc1nnc(NC(=O)C23CC4CC(CC(C4)C2)C3)s1`?
NS1 inh: inactive; Pf growth 96h: inactive; Shiga inhibitor: inactive; Sm TGR block: inactive; Cycloheximide cs: 36; Pf growth 48h: inactive

What do the screens show for `CC1(C)Cc2c(cnn2-c2ccccc2)C(=O)/C1=N\NC(=O)c1ccccc1`?
NS1 inh: inactive; Pf growth 96h: inconclusive; Shiga inhibitor: inactive; Sm TGR block: inactive; Cycloheximide cs: inactive

Results for CCCCN(C(=O)c1cccc(S(=O)(=O)N2CC(C)OC(C)C2)c1)c1c(N)n(CC(C)C)c(=O)[nH]c1=O (stereo unspecified) ?
NS1 inh: inactive; Pf growth 96h: inactive; Shiga inhibitor: inactive; Sm TGR block: inactive; Cycloheximide cs: inactive; Pf growth 48h: inactive

How did Cc1[nH]c(=O)c(C#N)c(C)c1CCC(=O)Nc1cc(S(C)(=O)=O)ccc1Cl do in these assays?
NS1 inh: inactive; Pf growth 96h: inactive; Shiga inhibitor: inactive; Sm TGR block: inactive; Cycloheximide cs: inactive; Pf growth 48h: inactive

Results for O=C(CCCCn1c(=O)c2ccccc2n(Cc2ccc(Cl)cc2)c1=O)NCc1ccccc1Cl ?
Sm TGR block: inactive

Results for COc1cc(C)ccc1OCCON1C(=O)CCC1=O ?
NS1 inh: inactive; Pf growth 96h: inactive; Shiga inhibitor: inactive; Cycloheximide cs: 32; Pf growth 48h: inactive

Results for CCOC(=O)C1CCN(S(=O)(=O)c2ccc(-c3nc4ccccc4s3)s2)CC1 ?
NS1 inh: inactive; Pf growth 96h: inconclusive; Shiga inhibitor: 69; Sm TGR block: inactive; Cycloheximide cs: 45; Pf growth 48h: inactive

What do the screens show for `CN(CC(=O)NC1CCCCCC1)S(=O)(=O)c1ccccc1`?
NS1 inh: inactive; Shiga inhibitor: 34; Sm TGR block: inactive; Cycloheximide cs: 12; Pf growth 48h: inactive

How did CCCn1c(SCC(=O)c2cc(C)n(-c3ccc4c(c3)OCO4)c2C)n[nH]c1=O do in these assays?
NS1 inh: inactive; Pf growth 96h: inconclusive; Shiga inhibitor: inactive; Sm TGR block: inactive; Cycloheximide cs: inactive; Pf growth 48h: inactive

Results for CN(Cc1cccs1)CC(O)COCc1ccco1 (stereo unspecified) ?
NS1 inh: inactive; Pf growth 96h: inactive; Shiga inhibitor: inactive; Sm TGR block: inconclusive; Cycloheximide cs: inactive; Pf growth 48h: inactive

How did COc1ccc(-c2cn3nc4c(nc3n2)CCCC4)cc1 do in these assays?
NS1 inh: inactive; Pf growth 96h: inactive; Shiga inhibitor: 48; Sm TGR block: inactive; Cycloheximide cs: 26

Results for CCCn1c(SCC(=O)Nc2ccccc2OC)nnc1-c1ccco1 ?
NS1 inh: inactive; Pf growth 96h: inactive; Shiga inhibitor: inactive; Sm TGR block: inactive; Cycloheximide cs: inactive; Pf growth 48h: inactive

How did COc1ccccc1/C=C/C(=O)NCc1cccnc1 do in these assays?
NS1 inh: inactive; Pf growth 96h: inactive; Shiga inhibitor: inactive; Sm TGR block: inactive; Cycloheximide cs: inactive; Pf growth 48h: inactive

What do the screens show for `O=C(/C=C/c1ncc(C(F)(F)F)cc1Cl)OCc1ccccc1`?
NS1 inh: inactive; Pf growth 96h: inactive; Shiga inhibitor: inactive; Sm TGR block: inactive; Cycloheximide cs: inactive; Pf growth 48h: inactive

How did O=C(c1cccn1-c1nnc(N2CCCC2)s1)N1CCN(c2ccc(Cl)cc2)CC1 do in these assays?
Sm TGR block: inactive

Results for Cc1cccc(C)c1OCC(=O)N1CCc2ccccc2C1 ?
NS1 inh: inactive; Pf growth 96h: 7.4µM; Sm TGR block: inactive; Cycloheximide cs: inactive; Pf growth 48h: inconclusive

Results for O=C(/C=C/c1ccco1)Nc1ccccc1N1CCCCC1 ?
Pf growth 96h: inactive[1.15 µM]; Shiga inhibitor: 92; Sm TGR block: 45µM; Cycloheximide cs: 24; Pf growth 48h: inconclusive

How did COc1ccc(C(=O)N/N=C(\C)CC(=O)N2CCN(C=O)CC2)cc1 do in these assays?
NS1 inh: inactive; Pf growth 96h: inactive; Shiga inhibitor: inactive; Sm TGR block: inactive; Cycloheximide cs: 31; Pf growth 48h: inactive

Results for CC1(C)CC(NC(=O)c2cc(COc3cccc(C(F)(F)F)c3)on2)CCO1 (stereo unspecified) ?
NS1 inh: inactive; Pf growth 96h: inconclusive; Shiga inhibitor: 48.1; Sm TGR block: inactive; Cycloheximide cs: 29.1; Pf growth 48h: inactive

What do the screens show for `Cc1cc(F)ccc1NC(=O)CCS(=O)(=O)c1ccc2c(c1)NC(=O)CO2`?
Sm TGR block: inactive

How did CCCc1nnc(N2C(=O)c3oc4ccc(F)cc4c(=O)c3C2c2ccc(C(=O)OC)cc2)s1 (stereo unspecified) do in these assays?
Sm TGR block: inactive

Results for CCCn1cc(S(=O)(=O)CC(=O)NC2CCCCC2)c2ccccc21 ?
NS1 inh: inactive; Pf growth 96h: inconclusive; Shiga inhibitor: inactive; Sm TGR block: inactive; Cycloheximide cs: inactive; Pf growth 48h: inactive

Results for O=c1n(-c2ccc(Br)cc2)cnn1-c1ncccc1[N+](=O)[O-] ?
NS1 inh: inactive; Pf growth 96h: inactive; Shiga inhibitor: 91; Cycloheximide cs: 31; Pf growth 48h: inactive

Results for CCOc1ccc(CN(CC)C(=O)Cc2c[nH]c3ccccc23)cc1OC ?
NS1 inh: inactive; Pf growth 96h: inconclusive; Shiga inhibitor: inactive; Sm TGR block: inactive; Cycloheximide cs: inactive; Pf growth 48h: inconclusive

What do the screens show for `c1ccc(COCCCc2cnc[nH]2)cc1`?
Shiga inhibitor: inactive; Cycloheximide cs: inactive

Results for O=C(Nc1cc2c(cc1Br)OCCCO2)c1ccccc1 ?
NS1 inh: inactive; Pf growth 96h: inactive; Shiga inhibitor: 123; Sm TGR block: inactive; Cycloheximide cs: 78; Pf growth 48h: inactive

What do the screens show for `CCOc1ccc(-n2c(-c3ccc(OC)cc3)c[n+]3c2CCCCC3)cc1`?
NS1 inh: inactive; Pf growth 96h: inconclusive; Shiga inhibitor: inactive; Sm TGR block: inactive; Cycloheximide cs: inactive; Pf growth 48h: 0.74µM

What do the screens show for `Cc1ccccc1NC(=O)CSc1nnc(-c2ccco2)c(-c2ccco2)n1`?
NS1 inh: inconclusive; Pf growth 96h: inactive; Shiga inhibitor: inactive; Sm TGR block: 3.55µM; Cycloheximide cs: inactive; Pf growth 48h: inconclusive

How did CCn1cnc2sc(C(=O)Nc3ccc4c(c3)OCO4)c(C)c2c1=O do in these assays?
NS1 inh: inactive; Pf growth 96h: inactive; Shiga inhibitor: 94; Sm TGR block: inactive; Cycloheximide cs: 38; Pf growth 48h: inactive

What do the screens show for `CC(=O)NCCN=Cc1sc2ccccc2c1O`?
NS1 inh: inactive; Pf growth 96h: 3.7µM; Shiga inhibitor: 68.4; Sm TGR block: inactive; Cycloheximide cs: 40.4; Pf growth 48h: inactive
